Some test systems named below: RPMI-8226 leukemia; OVCAR-8 ovarian; OVCAR-5 ovarian; OVCAR-4 ovarian; SK-OV-3 ovarian; IGROV1 ovarian; OVCAR-3 ovarian; HS 578T breast; NCI/ADR-RES ovarian; T-47D breast; BT-549 breast; MDA-MB-435 melanoma; SW-620 colon; MCF7 breast; HCT-116 colon; HCC-2998 colon; KM12 colon.
Common to all, as to test: NCI-60 one-dose screen, 48 h (100 = growth as untreated, 0 = no growth, -100 = all killed)
What all share (settings): 10 µM

Compounds without any hit were thinned out: in the full panel of roughly 83,000, 20% have a hit.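 Testing used 96-well plates and a 48-hour single-concentration exposure. Example: -40 means 40% of the starting cells died.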 Values without a mark were called inactive. Active and inactive are the calls of the source. How the source made its calls: active means growth percent below 10; inactive means the rest.

Turning to `COc1cccc2c1O/C(=C\c1ncc([N+](=O)[O-])n1C)C2=O`, the growth is -8.69% (active) with RPMI-8226 leukemia; -23.3% (active) in the test on OVCAR-8 ovarian; -9.04% (active) in the test with OVCAR-5 ovarian; 7.16% (active) with OVCAR-4 ovarian; -16.6% (active) with SK-OV-3 ovarian; -17.7% (active) in the test on IGROV1 ovarian. For the same compound, the growth was -3.72% (active) with OVCAR-3 ovarian; -24.3% (active) in the test on HS 578T breast; -3.54% (active) in the test with NCI/ADR-RES ovarian; 97.5% in the test with T-47D breast; -63.6% (active) in the test with BT-549 breast; -62.5% (active) with MDA-MB-435 melanoma. In addition, the growth was -20% (active) in the test with SW-620 colon; 3.84% (active) with MCF7 breast; -53.2% (active) in the test on HCT-116 colon; -54.9% (active) with HCC-2998 colon; -50.6% (active) in the test on KM12 colon.

In the case of `O=C1/C(=C/c2ccc([N+](=O)[O-])s2)Oc2ccc(Cl)cc21`, the growth with RPMI-8226 leukemia was 0.77% (active); in the test on OVCAR-8 ovarian, 1.27% (active); in the test with OVCAR-5 ovarian, -80.6% (active); in the test with OVCAR-4 ovarian, -76.5% (active); with SK-OV-3 ovarian it was 7.47% (active); in the test with IGROV1 ovarian, -67.9% (active). The growth in the test with OVCAR-3 ovarian was -68.8% (active); with HS 578T breast, 17.6%; with NCI/ADR-RES ovarian, 4.88% (active); with T-47D breast it was -34.9% (active); in the test with BT-549 breast, -67.1% (active); in the test on MDA-MB-435 melanoma it was -60.4% (active). In addition, the growth is -64.4% (active) in the test on SW-620 colon; -26.7% (active) with MCF7 breast; -52.7% (active) in the test on HCT-116 colon; -74.8% (active) in the test with HCC-2998 colon; -53.3% (active) in the test on KM12 colon.

Turning to `COc1cc(CSc2nc3ccc(C)cc3c(=O)n2Cc2ccccc2)cc(OC)c1OC`, the growth in the test on RPMI-8226 leukemia is 54.1%; with OVCAR-8 ovarian, 35.2%; with OVCAR-5 ovarian, 45.4%; with OVCAR-4 ovarian, 53.1%; in the test on SK-OV-3 ovarian it was 23.9%; in the test with IGROV1 ovarian, 24.3%. In addition, the growth was -22.7% (active) with OVCAR-3 ovarian; 20.7% in the test on HS 578T breast; 12.7% with NCI/ADR-RES ovarian; 34.1% with T-47D breast; 34.8% with BT-549 breast; -5.84% (active) in the test with MDA-MB-435 melanoma. Also, the growth in the test on SW-620 colon is 25.8%; with MCF7 breast, 18%; with HCT-116 colon, 25.2%; in the test on HCC-2998 colon, 43%; in the test on KM12 colon it was 25.3%.

For `Cc1ccc2nc3[nH]c(=O)[nH]c(=O)c3c(N)c2c1`, the growth with RPMI-8226 leukemia is 89.8%; in the test with OVCAR-8 ovarian, 88.5%; with OVCAR-5 ovarian it was 92.9%; with OVCAR-4 ovarian, 81.7%; in the test on SK-OV-3 ovarian, 86%; with IGROV1 ovarian, 75.1%. Also, the growth was 101% with OVCAR-3 ovarian; 79.2% in the test on HS 578T breast; 97.8% with NCI/ADR-RES ovarian; 85.1% with T-47D breast; 99.8% with BT-549 breast; 91.5% in the test with MDA-MB-435 melanoma. For the same compound, the growth in the test with SW-620 colon is 97.8%; in the test with HCT-116 colon, 80.6%; in the test on HCC-2998 colon, 95.9%; with KM12 colon, 91%.

As for `COc1cccc(C(=O)NNc2nc(N3CCN(C4CCCCC4)CC3)nc(N3CCN(C(c4ccccc4)c4ccccc4)CC3)n2)c1`, the growth is -11.5% (active) in the test with RPMI-8226 leukemia; 30.1% with OVCAR-8 ovarian; 94.3% in the test with OVCAR-5 ovarian; 24.2% with OVCAR-4 ovarian; 52.2% with SK-OV-3 ovarian; 37.6% in the test with IGROV1 ovarian. The growth with OVCAR-3 ovarian was 32.2%; with HS 578T breast, 74.2%; with NCI/ADR-RES ovarian it was 31.1%; in the test on T-47D breast it was 29%; with BT-549 breast, 55.5%; with MDA-MB-435 melanoma, 35%. For the same compound, the growth with SW-620 colon was 39%; in the test with MCF7 breast, 11.2%; with HCT-116 colon, 19%; in the test with HCC-2998 colon it was 42%; in the test with KM12 colon, 23.6%.

Take `CCOC(=O)C(=O)Cc1cccnn1`: the growth in the test with RPMI-8226 leukemia was 102%; in the test on OVCAR-8 ovarian, 103%; with OVCAR-5 ovarian, 103%; in the test on OVCAR-4 ovarian, 102%; in the test with SK-OV-3 ovarian, 106%; in the test with IGROV1 ovarian, 109%. Besides, the growth in the test on OVCAR-3 ovarian was 122%; with HS 578T breast, 133%; in the test on NCI/ADR-RES ovarian it was 104%; with T-47D breast, 122%; in the test with BT-549 breast, 101%; in the test on MDA-MB-435 melanoma it was 111%. The growth in the test with SW-620 colon was 109%; in the test with MCF7 breast it was 95.3%; in the test with HCT-116 colon, 102%; with HCC-2998 colon it was 112%; in the test with KM12 colon it was 108%.

`CCN(CC)CCn1c(=N)n(CC(O)c2ccc(Cl)c(Cl)c2)c2ccccc21` (stereo unspecified): the growth is 68.1% in the test on RPMI-8226 leukemia; 92.6% in the test with OVCAR-8 ovarian; 102% with OVCAR-5 ovarian; 69% with OVCAR-4 ovarian; 92.3% in the test with SK-OV-3 ovarian; 90.1% in the test on IGROV1 ovarian. In addition, the growth in the test on OVCAR-3 ovarian is 96.7%; in the test on HS 578T breast, 80.5%; in the test with NCI/ADR-RES ovarian, 88.6%; in the test with T-47D breast, 66.5%; with BT-549 breast, 76.7%; in the test with MDA-MB-435 melanoma, 1.39% (active). The growth was 93.5% in the test on SW-620 colon; 90% in the test with MCF7 breast; 77.7% with HCT-116 colon; 74.5% in the test with HCC-2998 colon; 84.4% with KM12 colon.

Consider `CCCCCCCC/C=C/CCCCCCCCC1=NCCN1CCO`, for which the growth was 52.7% in the test on RPMI-8226 leukemia; 74.9% with OVCAR-8 ovarian; 95.2% with OVCAR-5 ovarian; 81.7% with OVCAR-4 ovarian; 97.8% in the test with SK-OV-3 ovarian; 63.8% in the test on IGROV1 ovarian. The growth was 83.1% in the test with OVCAR-3 ovarian; 81% in the test with HS 578T breast; 81.1% with NCI/ADR-RES ovarian; 79.7% with T-47D breast; 83.1% in the test with BT-549 breast; 68.9% in the test on MDA-MB-435 melanoma. Besides, the growth was 40% with SW-620 colon; 71.2% in the test with MCF7 breast; 7.94% (active) with HCT-116 colon; 97.8% in the test with HCC-2998 colon; 62.5% in the test with KM12 colon.

Take `COc1c(-c2c3sc(=O)[nH]c3nc3c2c(=O)[nH]n3C(C)C)cc2c(c1OC)OCO2`: the growth was 93.2% with RPMI-8226 leukemia; 98.8% in the test on OVCAR-8 ovarian; 96.7% in the test with OVCAR-5 ovarian; 107% in the test with OVCAR-4 ovarian; 99.5% in the test on SK-OV-3 ovarian; 102% in the test with IGROV1 ovarian. The growth in the test with OVCAR-3 ovarian was 113%; in the test with HS 578T breast, 99.2%; with NCI/ADR-RES ovarian, 99.8%; in the test on T-47D breast, 98.6%; in the test on BT-549 breast, 84.6%; in the test on MDA-MB-435 melanoma, 90.9%. Further, the growth in the test on SW-620 colon is 108%; in the test with MCF7 breast, 106%; in the test on HCT-116 colon, 101%; in the test with HCC-2998 colon, 107%; in the test with KM12 colon it was 101%.

Turning to `Cc1ccc(NC(=O)/C=N/O)cc1C`, the growth in the test with RPMI-8226 leukemia was 96.6%; with OVCAR-8 ovarian, 98.6%; with OVCAR-5 ovarian, 96.9%; in the test with OVCAR-4 ovarian, 85.2%; in the test on SK-OV-3 ovarian it was 81.3%; with IGROV1 ovarian, 117%. For the same compound, the growth in the test with OVCAR-3 ovarian was 87%; in the test with HS 578T breast, 95.7%; in the test with NCI/ADR-RES ovarian, 112%; in the test on T-47D breast it was 76.4%; in the test on BT-549 breast, 91.6%; in the test with MDA-MB-435 melanoma, 96.5%. In addition, the growth is 100% in the test with SW-620 colon; 61.5% in the test on MCF7 breast; 98.1% in the test with HCT-116 colon; 116% in the test on HCC-2998 colon; 104% in the test with KM12 colon.

For the compound `CCCCCCCCCCCC(=O)NCCCN(C)C`, the growth with RPMI-8226 leukemia is 78.4%; with OVCAR-8 ovarian, 93.7%; in the test on OVCAR-5 ovarian it was 91.1%; with OVCAR-4 ovarian, 96.5%; in the test with SK-OV-3 ovarian, 95.6%; with IGROV1 ovarian it was 92%. Also, the growth was 108% in the test on OVCAR-3 ovarian; 106% in the test with HS 578T breast; 98.7% in the test with NCI/ADR-RES ovarian; 84.8% in the test on T-47D breast; 70.5% in the test on BT-549 breast; 94.5% with MDA-MB-435 melanoma. Moreover, the growth with SW-620 colon is 102%; in the test on MCF7 breast, 65.7%; in the test on HCT-116 colon it was 67.6%; with HCC-2998 colon, 78.5%; in the test with KM12 colon, 104%.
